Hits are enriched below; roughly 9.3% of the tested compounds scored in any of these assays.
SMN2 splice up: enhancers of SMN2 splice variant expression. hit rate 2.8% among 210,000. HEK293 SMN2-luciferase splicing reporter, luminescence, 30-36 h. Potency, µM (doses to about 46.1 µM), for the others: at the top dose activity change, positive = activation, hits mostly activators. AID 1458; also: % of control where 0% means no effect; nearly all actives have a fitted effect of over 55% in size
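qHTS luciferase splicing reporter: luminescence rises when SMN2 exon 7 is included in transfected HEK293 cells. Compound exposure lasted 30-36 h at 37C, with 4.5 mM final sodium butyrate as control, followed by a ONE-Glo read.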
FLuc modulator: counter-screen for miR-21 project: firefly luciferase inhibitors or activators | purified FLuc, Km substrates, luminescence inhibition | Potency, µM (titrated, usually from 57.5 µM), without a hit: at the highest dose activity change, negative = inhibition, hits mostly inhibitors | hit rate 6.9% among 360,000;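 also: plate controls were vehicle for no effect and reference inhibitor for full effect; nearly all actives have a fitted effect of over 55% in size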
Target sequence (P08659 whole entry, looked up): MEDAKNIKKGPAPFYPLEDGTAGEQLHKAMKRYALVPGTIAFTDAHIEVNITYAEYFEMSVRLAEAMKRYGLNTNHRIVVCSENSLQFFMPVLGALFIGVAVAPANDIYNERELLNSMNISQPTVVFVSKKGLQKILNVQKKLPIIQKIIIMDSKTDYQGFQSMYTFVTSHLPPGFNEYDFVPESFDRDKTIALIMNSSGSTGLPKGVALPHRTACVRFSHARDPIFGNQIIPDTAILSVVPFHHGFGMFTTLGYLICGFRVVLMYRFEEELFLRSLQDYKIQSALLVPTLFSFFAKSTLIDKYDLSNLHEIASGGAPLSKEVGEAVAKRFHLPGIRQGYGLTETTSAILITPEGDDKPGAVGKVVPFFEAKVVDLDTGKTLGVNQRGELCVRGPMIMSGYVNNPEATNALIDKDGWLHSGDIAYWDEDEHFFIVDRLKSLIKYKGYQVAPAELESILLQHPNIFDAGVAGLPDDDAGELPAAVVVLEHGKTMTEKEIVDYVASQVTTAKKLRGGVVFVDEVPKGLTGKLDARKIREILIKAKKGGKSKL
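Biochemical qHTS of compounds, final roughly 60 µM downward over six points, against 10 nM purified firefly luciferase using Km concentrations of substrates (10 uM D-luciferin, 10 uM ATP) in Tris acetate pH 7.5 buffer; luminescence output.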
NPC1 prom act: NPC1 promoter activation; Huh7 NPC1 promoter luciferase reporter, 24 h; Potency, µM (top dose mostly 9.22 µM), inactives show top-dose activation, hits mostly activators; hit rate 2.4% among 320,000; also: % of control where 0% means no effect; nearly all actives have a fitted effect of over 60% in size
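Stable NPC1-promoter luciferase Huh7 line; cpd (DMSO) 24 h, 37 °C, 5% CO2; Amplite luciferase reagent 10 min RT; luminescence readout. qHTS format.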
ELG1 DNA repair: ELG1-dependent DNA repair inhibition; Potency, µM (titrated, usually from 46.1 µM), inactives show at the top dose activity change, negative = inhibition, most hits filed as inhibitors; HEK293T ELG1-luciferase reporter, luminescence, 16 h; DNA damage induced by 5-fluorouridine; hit rate 2.3% among 330,000; also: % is scaled to controls: 0 for no effect and ±100 for the full control effect; nearly all actives have a fitted effect of over 55% in size
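Overnight (16 hr) co-exposure of 2,000 cells/well to 5-fluorouridine and compound at 37 °C preceded detection. Luciferase was quantified via ONE-Glo luminescence; loss of signal denotes inhibition.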
ELG1 genotoxic: induces genotoxicity in HEK293T cells with luciferase-tagged ELG1; AID 504466; hit rate 1.3% among 330,000; HEK293T ELG1-luciferase reporter, luminescence, 16 h; Potency, µM (titrated, usually from 46 µM), for the others: top-dose activity change, positive = activation, most hits filed as activators; also: % of control where 0% means no effect; nearly all actives have a fitted effect of over 60% in size
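HEK293T cells expressing luciferase-tagged ELG1 were exposed to compound or DMSO vehicle for 16 hr at 37 °C and 5% CO2. Luciferase activity was then measured with ONE-Glo after 30 min at room temperature.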
Rab9 promoter act: activators of Rab9 promoter | hit rate 2.8% among 320,000 | Huh7 Rab9 promoter-luciferase reporter, luminescence, 24 h | Potency, µM (highest dose often 9.22 µM), for inactives: top-dose activation, negative = inhibition, most hits filed as activators; also: % of control where 0% means no effect; nearly all actives have a fitted effect of over 60% in size
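Luciferase signal after 10 min detection reagent at ambient indicates Rab9 promoter upregulation; stably transfected Huh7 cells were treated 24 h with compound in DMSO at 37 °C, 5% CO2.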
Numbers without * were called inactive; ? = inconclusive; nt = not tested or not shown; [ ] = dose if it differs, or a comment. Calls follow the shape of the dose curve; as a rule, active = well fitted curve in the direction sought with a large enough effect; inconclusive = small, poorly fitted or top-dose-only effect, or another doubt; inactive = no such curve, though single readings can be large; an effect the other way counts as inactive or inconclusive. Potency is read from the fitted curve at half-maximal effect.

SMILES	SMN2 splice up	FLuc modulator	NPC1 prom act	ELG1 DNA repair	ELG1 genotoxic	Rab9 promoter act
O=C1CCC(/C=C/c2ccccc2)=NN1	11.4%	-13.1%	-14.6%	?	16.2%	8.8%
CC(=O)c1oc2ccccc2c1N	5.0%	5.8%	15.1%	15.3%	0.5%	0.4%
Cc1cc(-c2cc(-c3ccccc3)on2)nc(NC2CCCC2)n1	nt	?	7.8%	1.9%	2.8%	0.3%
Cc1ccc(C(=O)NC(=S)NCC2CCCO2)cc1Br (configuration not stated)	20µM*	19µM*	23.4%	?	16.3%	29.1%
COc1ccc(-c2csc3ncnc(N4CCN(c5ccccc5[N+](=O)[O-])CC4)c23)cc1	nt	-1.0%	-9.4%	5.17µM*	-10.4%	-37.0%
Cc1cc(Oc2ccccc2)nc(SCC(=O)Nc2ccc(Cl)c(Cl)c2)n1	-19.1%	7.2%	1.1%	-32.8%	-11.5%	1.0%
COc1ccc(-n2c(C)cc(C(=O)CN3CCCCC3)c2C)cc1	-7.6%	-3.2%	1.0%	?	-0.3%	10.2%
COc1ccccc1N1Cc2ccc(OC)c(OC)c2C1=O	nt	-13.2%	0.1%	?	5.3%	1.8%
O=C(O)c1ccc(N2Cc3ccccc3C2)cc1O	-6.0%	23.9µM*	20.8%	?	2.5%	27.3%
O=C(NCCNCc1cccs1)c1ccccc1F	5.9%	-1.0%	2.8%	20.7%	4.7%	0.9%
Cc1cc(C)c(NC(=O)C2CCCN(S(=O)(=O)c3c(C)noc3C)C2)c(C)c1 (configuration not stated)	14.5%	1.1%	nt	nt	nt	nt
CC(C)CC(COCc1ccc(Cl)cc1)N1CCN(C(=O)c2ccc(Cl)cc2Cl)CCC1=O (configuration not stated)	-67.6%	3.1%	-1.4%	23.1µM*	-5.6%	-4.2%
O=C(O)COc1ccccc1C1Nc2ccccc2-c2nnc(SCc3ccc(Cl)cc3)nc2O1 (configuration not stated)	-4.8%	?	nt	nt	nt	nt
O=C(NCc1cccs1)c1cc(C2CC2)on1	23.6%	?	23.0%	?	23.1µM*	?
CNC(=O)c1c(Cl)cnn1-c1ccc(C)cc1	nt	12µM*	2.24µM*	?	?	3.16µM*
O=C(Nc1sc2c(c1C(=O)O)CCCCC2)c1ccccc1	nt	4.78µM*	2.82µM*	?	-2.3%	0.891µM*
COc1ccc(OCCC(=O)OCc2c(C)noc2C)cc1	-6.3%	0.6%	-0.7%	-0.3%	0.0%	-2.4%
NC(=O)Nc1ccc2c(c1)OCCO2	17.2%	21.3µM*	19.2%	?	?	29.7%
CCc1ccc(NC(=O)c2cnccn2)cc1	nt	5.36µM*	1.26µM*	?	?	1.26µM*
O=C(Nc1cc(F)cc(F)c1)c1sc(Cl)nc1-c1ccccc1	8.1%	-1.9%	0.9%	-2.7%	2.1%	-3.6%
Cc1ccc(N2CCN(CCc3nc4cc(NC(=O)c5ccco5)ccc4n3C)CC2)cc1	-32.3%	-6.1%	-2.3%	?	-16.5%	0.7%
Cc1cccc(C(=O)Nc2sc(C)c(-c3ccccc3)c2C#N)c1	?	4.26µM*	2.82µM*	?	?	1.58µM*
O=C(COc1ccccc1)OCc1csc(Nc2ccccc2)n1	10.8%	?	2.3%	?	-1.9%	-0.4%
CS(=O)(=O)N1CCC(C(=O)Nc2ccccc2F)CC1	?	0.3%	-2.7%	6.0%	2.3%	-5.4%
COc1ccc(-c2ccc3oc(-c4ccsc4)c(-c4ccc(Br)nc4)c3c2)cc1	nt	nt	nt	?	19.1%	nt
SMILES	SMN2 splice up	FLuc modulator	NPC1 prom act	ELG1 DNA repair	ELG1 genotoxic	Rab9 promoter act
Cc1nn(-c2ccccc2)c(C)c1-c1ccccc1O	nt	-17.0%	4.3%	-26.7%	4.6%	-2.9%
COc1ccc(NS(=O)(=O)c2ccc(C(=O)OC(C)C(=O)N3CCOCC3)cc2)cc1 (configuration not stated)	nt	2.3%	-7.1%	-12.5%	-2.2%	-2.3%
CSc1ncccc1C(=O)Nc1nc(C(C)(C)C)cs1	nt	16.9µM*	16.5%	7.9%	12.2%	18.0%
O=C(/C=C/c1cccs1)c1cc(Br)ccc1OC(=O)N1CCOCC1	-49.7%	-3.2%	-7.4%	16.4µM*	-13.3%	-14.0%
Cc1ccc(-c2cc3onc(-c4ccccc4)c3c(=O)n2C)cc1	nt	0.135µM*	?	?	?	?
Cc1nn(-c2nc3ccccc3[nH]2)c(=O)c2ccccc12	-98.4%	0.0757µM*	?	?	?	0.1µM*
Cc1c(C(=O)NCc2ccccn2)oc2ccc(S(=O)(=O)N3CCOCC3)cc12	-10.1%	0.6%	0.7%	?	-5.5%	-2.1%
COc1ccc(OC)c(/C=C/C(=O)NC2=NCCS2)c1	0.9%	-12.9%	?	-0.7%	-1.7%	26.7%
Cc1ccc(NC(=O)Cc2cccs2)cc1Cl	nt	19µM*	24.9%	?	10.2%	?
CCCn1c(O)c(N=NC(=O)c2ccco2)c2ccccc21	-11.1%	-11.0%	11.6%	?	-8.0%	-1.3%
O=C(C[n+]1ccccc1)N/N=C/c1cc(Br)cc(Br)c1O	nt	1.2%	-1.0%	20.6µM*	-5.5%	2.0%
O=C(N/N=C/c1cc(Br)cc([N+](=O)[O-])c1O)c1ccc(NC(=O)c2ccc(F)cc2)cc1	nt	-11.4%	0.4%	13µM*	23.6%	0.5%
CCOC(=O)CSc1nc2c(sc(=S)n2-c2ccc(OCC)cc2)c(=O)[nH]1	-16.2%	?	-3.4%	20.6µM*	-2.9%	3.1%
Nc1c(C(=O)NC2CCCCC2)nsc1C(=O)OCC(=O)NC1CCCCC1	-21.2%	-6.4%	-10.8%	?	-9.3%	-10.5%
Cc1ccccc1NC(=O)c1cccc2nccnc12	6.3%	?	11.3%	5.8%	-0.6%	-1.9%
CCCS(=O)(=O)N1CCC(C(=O)NC2CCCCC2C)CC1 (configuration not stated)	nt	4.8%	-4.1%	14.3%	-1.4%	3.7%
CCOC(=O)c1snc(C(=O)NC2CCCCC2)c1N	nt	13.5µM*	?	?	8.2µM*	3.55µM*
C=CCSc1nc(=O)n2cccc(C)c2n1	-13.0%	-0.5%	-1.4%	16.4%	0.3%	-4.7%
Cc1cc(=O)[nH]c(N=N/C(=N/Nc2ccc(O)cc2)c2ccccc2)n1	-54.8%	10.7µM*	4.2%	-10.6%	?	0.0%
Brc1ccc(-c2ccc(/C=N/Nc3nc(N4CCOCC4)nc(N4CCOCC4)n3)o2)cc1	-16.5%	-6.1%	-3.5%	5.8µM*	-6.3%	-0.5%
CCn1c(C)nc2cc(C(=O)NNS(=O)(=O)c3ccc(C)c(C)c3)ccc21	-2.1%	-15.3%	-2.9%	-1.9%	-2.4%	0.0%
O=C(/C=C/c1ccc(OC2CSC2)cc1)c1ccccc1	12.8%	0.536µM*	3.55µM*	?	?	1.78µM*
